From PubChem
Most compounds without a hit are left out; they make up all but 1.3% or so of the library.
RXFP1 agonist – qHTS Assay for Agonists of the Relaxin Receptor RXFP1 | hit rate 0.3% among 370,000 | Potency, µM (highest dose often 57.5 µM), actives largely listed as activators | AID 2676, 2010 | HEK293T-RXFP1 cAMP TR-FRET, 30 min; response scale: percent of porcine relaxin response, buffer zero | Relaxin receptor 1 (Homo sapiens), Q9HBX9; active = well fitted activation curve with a large enough effect; inconclusive = small, poorly fitted or top-dose-only effect; note: nearly all actives have a fitted effect of over 60% in size
Target sequence (Q9HBX9 whole entry, looked up): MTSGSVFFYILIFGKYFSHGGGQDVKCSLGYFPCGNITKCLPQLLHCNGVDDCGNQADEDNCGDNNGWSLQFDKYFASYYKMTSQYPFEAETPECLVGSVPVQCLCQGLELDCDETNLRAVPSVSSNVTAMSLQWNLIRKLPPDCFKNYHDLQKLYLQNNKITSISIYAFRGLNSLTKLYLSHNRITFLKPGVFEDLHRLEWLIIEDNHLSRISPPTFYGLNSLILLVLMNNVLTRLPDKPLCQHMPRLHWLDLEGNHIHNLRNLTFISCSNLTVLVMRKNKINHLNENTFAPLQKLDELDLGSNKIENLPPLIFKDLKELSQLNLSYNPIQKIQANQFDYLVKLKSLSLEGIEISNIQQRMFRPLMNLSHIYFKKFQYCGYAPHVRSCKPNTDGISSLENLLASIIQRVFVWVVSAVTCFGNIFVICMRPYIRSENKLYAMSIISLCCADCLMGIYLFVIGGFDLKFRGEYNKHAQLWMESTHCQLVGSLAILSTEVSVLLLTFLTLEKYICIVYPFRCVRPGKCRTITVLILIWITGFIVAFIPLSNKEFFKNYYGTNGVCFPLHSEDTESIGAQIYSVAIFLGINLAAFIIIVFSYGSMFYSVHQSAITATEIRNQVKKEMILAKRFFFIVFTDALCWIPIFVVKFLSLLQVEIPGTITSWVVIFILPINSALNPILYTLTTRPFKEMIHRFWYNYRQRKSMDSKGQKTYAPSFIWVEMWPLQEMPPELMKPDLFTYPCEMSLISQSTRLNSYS
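HEK293 cells stably expressing RXFP1, treated 30 min at 37C with compounds plus PDE4 inhibitor Ro 20174; cAMP measured by HTRF TR-FRET. Normalized to buffer and 29 nM porcine relaxin; EC50 by Hill fit.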
gsp agonist – qHTS for Agonist of gsp, the Etiologic Mutation Responsible for Fibrous Dysplasia/McCune-Albright Syndrome: qHTS; hit rate 0.13% among 340,000; gsp mutant cells, cAMP HTRF, 30 min; Potency, µM (highest dose often 76.9 µM), hits mostly activators; AID 624287, 2012; active = well fitted activation curve with a large enough effect; inconclusive = small, poorly fitted or top-dose-only effect, or another doubt; inactive = no such curve, though single readings can be large or run the other way; cell line not stated here;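 note: phosphodiesterase inhibitor Ro 20-1724 added with compounds to block cAMP breakdown; nearly all actives have a fitted effect of over 60% in size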
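Cells in DMEM/10% FBS with G418 were pretreated with compounds in DMSO plus […] (300 uM stock) for 30 min at 37C. cAMP was measured by HTRF (cAMP-d2 plus anti-cAMP antibody-K) after 30 min at room temperature.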
RXFP1 antagonist – qHTS Assay for Antagonists of the Relaxin Receptor RXFP1. Relaxin receptor 1 (Homo sapiens), Q9HBX9. HEK293-RXFP1, relaxin-stimulated cAMP HTRF, 30 min; stronger effect = lower value. activity change, negative = inhibition, % at 57.5 µM. hit rate 0.59% among 350,000. AID 1259400, 2018;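 active = activity change of -60% or lower, but not beyond a set lower limit; inconclusive = change between -60% and -40%, or beyond the set limit; inactive = change above -40%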
TSHR antagonist – Antagonists of the Thyroid Stimulating Hormone Receptor: HTS campaign; activity change, negative = inhibition, % at 11.5 µM; AID 504810, 2011; TSHR-expressing cells, TSH-stimulated cAMP HTRF, 2 h; stronger effect = lower value; hit rate 0.2% among 330,000; Thyrotropin receptor (Homo sapiens), P16473;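 active = activity change below a set negative limit, meaning inhibition stronger than a set level, cut at about -70% in these data; inconclusive = activity change between two set negative limits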
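Read-out is FRET at 665 nm (cryptate excitation 337 nm) from a cryptate-tagged anti-cAMP antibody, competed by cell cAMP against cAMP-d2. Compounds are tested on freshly harvested TSHR cells challenged with 4nM TSH (EC80) for 2 hours at 37 deg C.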
gsp antagonist – qHTS for Antagonists of gsp, the Etiologic Mutation Responsible for Fibrous Dysplasia/McCune-Albright Syndrome: qHTS; AID 624288, 2012; hit rate 0.4% among 340,000; gsp-mutant cells, cAMP HTRF, 30 min; Potency, µM (series often up to 76.9 µM), actives largely listed as inhibitors; calls by dose curve; cell line not stated here;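 note: intracellular cAMP measured with PDE inhibitor Ro 20-1724 present during compound exposure; nearly all actives have a fitted effect of over 65% in size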
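Measurement of cellular cAMP by homogeneous time-resolved fluorescence following a 30 min compound exposure at 37C. The PDE inhibitor […] was present throughout; the assay buffer was DPBS with 0.05% BSA and 0.005% Tween 20.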
pAkt inh – HTS Assay for Inhibitors of Akt Phophorylation: Primary Screen | hit rate 0.32% among 360,000 | AID 651550, 2012 | Neuro2A IGF-stimulated pAkt S473 HTRF, 20 min; stronger effect = lower value | activity change, % for hits at 50 µM; in the data active = activity change below about -80%; inconclusive = mostly about -51% to -80%
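Neuro2A cells (4,500/well, DMEM with 0.5% FBS) were treated with compound at a single 50 µM final concentration, stimulated with 6 nM IGF for 20 min at 37 °C, and lysed. Phospho-Akt Ser473 was read by HTRF as 665/615 ratio ×10^4.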
Numbers stand for hits; – = inactive; ? = inconclusive; · = no result given; [ ] = remark or other dose.

SMILES	RXFP1 agonist	gsp agonist	RXFP1 antagonist	TSHR antagonist	gsp antagonist	pAkt inh
COC(=O)c1ccc(Oc2nc(N(C)C)nc(N3CCOCC3)n2)cc1	–	–	–	–	–	–
CCc1ccccc1NC(=O)CN(C)C(=O)Cn1cc(C(F)(F)F)cc(Cl)c1=O	–	–	–	–	–	–
O=C(CSCc1ccc(Cl)cc1)Nc1cc([N+](=O)[O-])ccc1O	–	–	–	–	?	–
COC(=O)c1sc(N2C(=O)C(O)=C(C(=O)c3ccc(C)o3)C2c2ccco2)nc1C (stereo unspecified)	–	–[15.4 µM]	–	–	–	–
O=C(COc1cccc2ccccc12)Nc1cc(Cl)ccc1C(=O)O	–	–[15.4 µM]	-81	–	?	–
CCn1c(-c2ccccc2Cl)nn(CC(=O)Nc2ccc(OC)cc2)c1=S	–	–	–	–	–	-105.8%
COC(=O)c1ccc2c(=O)n(CCCCCC(=O)N3CCN(c4cc(Cl)ccc4C)CC3)c(=O)[nH]c2c1	–	·	–	·	·	·
COc1cc(/C=N/NC(=O)C(=O)NCc2ccco2)cc(Br)c1O	–	–[15.4 µM]	–	–	–	–
O=C(CSc1nc2ccccc2n1Cc1ccc(F)c(Cl)c1)N1CCN(c2ccc(F)cc2)CC1	–	·	–	·	·	·
Cc1nc2c(c(C)c1CCC(=O)NCc1ccccc1)c(=O)n(C)c(=O)n2C	–	·	·	·	·	·
O=P1(Nn2cnnc2)C=C(c2ccccc2)OC(c2ccccc2)=C1	–	–	–	–	–	–
CC(=O)c1c(C)[nH]c(C(=O)Nc2cccc(S(=O)(=O)N(C)c3ccccc3)c2)c1C	–	–	–	–	32µM	–
O=C(CSc1nnnn1C1CCCC1)Nc1ccc(F)cc1	–	–	–	–	–	-110.4%
CCN1CCN(c2nc3c(C)cccn3c(=O)c2/C=C(\C#N)C(=O)NCCOC)CC1	25µM	?	–	–	–	–
COc1cccc(OC)c1NC(=O)C1CCCN1C(=O)Nc1cccc(Cl)c1 (stereo unspecified)	–	–	-63	–	–	–
C(=N\Nc1nc(N2CCOCC2)nc(N2CCOCC2)n1)/c1ccncc1	–	–[15.4 µM]	–	–	–	–
COc1ccccc1NC(=O)c1oc2ccccc2c1NC(=O)c1cc(OC)c(OC)c(OC)c1	·	–	–	·	–	-93%
CCCCOc1ccc(CNC(=O)CN2C(=O)CCn3nc(-c4cn(C)c5ccccc45)cc32)cc1	–	·	–	·	·	·
Cc1oc(-c2ccccc2)nc1CS(=O)CC(=O)NC1CCCC1 (stereo unspecified)	–	–	–	–	–	–
Cc1cc(C)c(C(=O)CC2(O)C(=O)Nc3ccccc32)cc1C (stereo unspecified)	–	–	–	–	–	-116%
CC1=C(C(=O)Nc2cc(C(=O)N3CCN(c4cccc(C)c4C)CC3)ccc2C)SCCO1	–	–	?	–	50µM	–
COc1ccc2c(c1)CCc1c-2n[nH]c1C(=O)O	–	–	–	–	–	-111%
Cn1c(N)c(C(=O)COC(=O)/C=C/c2cccc(Cl)c2)c(=O)n(C)c1=O	·	–	–	–	–	–
CCc1ccc2nc(NC(=O)CN3C(=O)NC4(CCCC4)C3=O)sc2c1	·	–	–	–	–	–
O=C(O)[C@H](O)c1ccccc1	·	·	–	·	·	·
Cc1ccc(C(CC(=O)NCc2ccco2)c2ccccc2)c(O)c1 (stereo unspecified)	–	–	–	–	–	–
Cc1ccc(CNC(=O)CSc2c3c(nc4cc(Cl)ccc24)CCCC3)o1	–	?	–	–	–	-103%
